We go through 14 molecules from PubChem BioAssay.

The nature of experiment [1]: inhibitors of TNFa-induced NFkB p65 translocation, primary screen, imaging, HUVEC, MLSMR starter and 10KST1 sets (AID 438;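 active = inhibition above 20% together with a positive visual image hit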;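 note: compound added about 3h40 before a 20 min TNFalpha stimulation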;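 for inhibition: signal is the nuclear over cytoplasmic p65 intensity ratio per well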). Particulars: HUVEC TNFa-induced p65 nuclear translocation; cell count: measured here: nuclei count (cytotoxicity indicator), at 2.08 µM; inhibition: at 2 µM, stronger effect = higher value, 0% TNFa-plus-vehicle, 100% no-TNFa wells.
Experiment [2] is described as follows: inhibitors of mutant huntingtin aggregation, primary screen, imaging, exon1htt(103Q)mCFP cells, high-content imaging (AID 483;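 active = visual image review flags a hit and inhibition of aggregation exceeds 20%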;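 note: compound exposure lasted 3 days before fixation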;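 for nuclei count: percent of the per-plate median nuclei count of sample wells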). As to conditions: exon1htt(103Q)mCFP cell line, aggregate imaging, at 2 µM; inhibition of aggregation: stronger effect = higher value; nuclei count: measured here: cell count, toxicity.
Experiment [3] is described as follows: inhibitors of E-selectin induction by TNFa, primary screen, imaging, HUVEC, immunofluorescence, MLSMR starter and 10KST1 sets (AID 487;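 active = visually confirmed hit in the image check and inhibition above 20%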;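 for inhibition: signal is fraction of cell area covered by stained E-selectin grains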;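 for nuclei count: 100% = median nuclei count of all wells on the same plate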). As to conditions: HUVEC TNFalpha-induced E-selectin immunofluorescence imaging, at 2 µM; inhibition: stronger effect = higher value; nuclei count: measured here: cell number, toxicity.
The target of experiment [4] is Voltage-gated potassium channel subunit beta-2 (Rattus norvegicus) (UniProt P62483). Put plainly: KvBeta enzyme negative modulators, primary screen, biochemical, NADPH fluorescence (AID 622;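 active = fluorescence slope higher than the sample average by over 3 SD, cut at about -0.22 in these data, passing the limit was not always enough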;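 note: slope of raw intensity against log time taken from 70 to 1610 s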). Particulars: recombinant KvBeta, 4-cyanobenzaldehyde reduction, at 10 µM, stronger effect = higher value.
Voltage-gated potassium channel subunit beta-2 (Rattus norvegicus), sequence (P62483 whole entry, looked up): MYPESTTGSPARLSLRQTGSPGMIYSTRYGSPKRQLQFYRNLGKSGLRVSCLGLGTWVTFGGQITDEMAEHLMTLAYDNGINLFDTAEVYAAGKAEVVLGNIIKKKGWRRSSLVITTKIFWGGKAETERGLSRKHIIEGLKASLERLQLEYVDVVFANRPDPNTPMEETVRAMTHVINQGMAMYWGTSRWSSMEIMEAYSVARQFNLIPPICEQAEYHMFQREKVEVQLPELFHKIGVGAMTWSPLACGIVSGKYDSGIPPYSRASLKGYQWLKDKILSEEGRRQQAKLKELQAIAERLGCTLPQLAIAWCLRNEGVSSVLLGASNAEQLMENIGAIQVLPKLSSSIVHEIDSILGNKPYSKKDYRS
For experiment [5] the target is unchanged. Put plainly: KvBeta positive modulators, primary screen, biochemical, NADPH fluorescence (AID 623;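 active = NADPH fluorescence slope more negative than the mean of all samples by about 3 SD, 99.7% confidence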;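 note: fluorescence intensity change per second fitted from 20 to 320 s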). Particulars: Recombinant KvBeta, NADPH fluorescence decrease slope, 10 min; at 10 µM; stronger effect = lower value.
The target in experiment [6] is Alpha-2C adrenergic receptor (Homo sapiens) (UniProt P18825). Put plainly: modulators of alpha2C/GIRK thallium flux, primary screen, cell-based, HEK293 alpha2C/GIRK1/2 (AID 624;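 active = fluorescence slope after compound addition differing from the mean of all screened samples at 99.7% confidence, in either direction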;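 note: slope of fluorescence ratio to pre-addition baseline per second over 15 to 24 s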). Particulars: thallium flux BTC fluorescence, at 10 µM, actives lie on both sides.
Alpha-2C adrenergic receptor (Homo sapiens), sequence (P18825 whole entry, looked up): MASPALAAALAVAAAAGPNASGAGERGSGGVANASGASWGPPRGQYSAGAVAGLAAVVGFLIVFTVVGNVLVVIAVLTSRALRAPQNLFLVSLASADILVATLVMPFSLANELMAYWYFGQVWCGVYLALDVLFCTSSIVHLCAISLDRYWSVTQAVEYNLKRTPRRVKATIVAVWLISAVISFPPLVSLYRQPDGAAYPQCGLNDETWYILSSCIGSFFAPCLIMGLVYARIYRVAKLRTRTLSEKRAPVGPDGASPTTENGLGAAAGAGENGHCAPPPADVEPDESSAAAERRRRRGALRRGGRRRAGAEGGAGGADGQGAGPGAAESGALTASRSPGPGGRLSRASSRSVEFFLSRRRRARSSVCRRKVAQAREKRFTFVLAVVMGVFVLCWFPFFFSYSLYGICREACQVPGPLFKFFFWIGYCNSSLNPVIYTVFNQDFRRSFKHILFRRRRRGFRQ
Experiment [7] can be described thus: inhibitors of Sendai virus-induced IRF3 signaling, primary screen, TLR/RLR signaling modifier project, cell-based, Sendai virus stimulus, luciferase, 10K MLSCN set (AID 602276;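 active = inhibition at or above 50% at 10 µM; inactive = inhibition below 50%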;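 note: firefly luciferase from ISG56 promoter only with Renilla not read in this screen; 0% = Sendai virus plus DMSO and 100% = medium plus DMSO without virus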). Particulars: HEK293 RL24 IRF3 luciferase reporter, at 10 µM, stronger effect = higher value. For orientation: In a reporter assay the amount or activity of a reporter protein is the signal.
Experiment [8] is described as follows: inhibitors of poly I:C-induced TLR3 signaling, primary screen, cell-based, poly I:C stimulus, luciferase, 10K MLSCN set (AID 602277). As to conditions: HEK293-TLR3 RL24 IRF3 luciferase reporter, at 10 µM, stronger effect = higher value.

Active and inactive are the calls of the source.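 Rule for the calls, unless noted: active = inhibition of the reporter signal at or above 50%; inactive = inhibition below 50%.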

Consider `CC(C)CCNC(=O)Cn1c(NCCC(C)C)nc2c1c(=O)n(C)c(=O)n2C`, for which the cell count in experiment [1] was found to be 544. Moreover, the inhibition in experiment [1] was -8.3% (inactive); in experiment [3], -11.6% (inactive); in experiment [7], 3.06% (inactive); in experiment [8] it was 33.2% (inactive). The inhibition of aggregation in experiment [2] was 28.1% (inactive). The results for the nuclei count in experiment [2] and in experiment [3] were 80.1% and 102%, respectively. Moreover, the fluorescence slope in experiment [4] is -0.623 (inactive). In experiment [5], the NADPH fluorescence slope is 8.9e-06 (inactive). In addition, the slope in experiment [6] is 0.0069 (inactive).

In the case of `CCOc1ccc(Cn2nnc(C(=O)Nc3cc(C)cc(C)c3)c2N)cc1`, the cell count in experiment [1] is 751. The inhibition was -0.6% (inactive) in experiment [1], -46.9% (inactive) in experiment [3], 2.58% (inactive) in experiment [7] and 9.37% (inactive) in experiment [8]. Besides, in experiment [2], the inhibition of aggregation was 12.1% (inactive). Besides, the nuclei count is 100% in experiment [2] and 108% in experiment [3]. The fluorescence slope in experiment [4] is -0.521 (inactive). Moreover, the NADPH fluorescence slope in experiment [5] is -2.6e-05 (inactive). Further, in experiment [6], the slope is 0.00695 (inactive).

As to `Cn1nnnc1SCC(=O)Nc1ccccc1-c1ccccc1`, the cell count in experiment [1] came out at 484. Further, the inhibition in experiment [1] is -8.7% (inactive); in experiment [3], -80.2% (inactive); in experiment [7], 6.85% (inactive); in experiment [8], -4.74% (inactive). The inhibition of aggregation in experiment [2] is 14.7% (inactive). The results for the nuclei count in experiment [2] and in experiment [3] were 87.9% and 114%, respectively. The fluorescence slope in experiment [4] was -0.302 (inactive). Further, the NADPH fluorescence slope in experiment [5] was -1.3e-05 (inactive). Moreover, the slope in experiment [6] was 0.00645 (inactive).

Turning to `O=C1CC(c2ccccc2)n2nc(NC(=O)c3ccccn3)nc2N1` (centres undefined), the cell count in experiment [1] came out at 565. For the same molecule, the inhibition in experiment [1] is 3.3% (inactive); in experiment [3], 16.2% (inactive); in experiment [7] it was 9.98% (inactive); in experiment [8], 27.1% (inactive). In addition, in experiment [2], the inhibition of aggregation is -11.8% (inactive). Moreover, the nuclei count worked out at 108% in experiment [2] and 106% in experiment [3]. For the same molecule, in experiment [4], the fluorescence slope was -0.605 (inactive). Also, the NADPH fluorescence slope in experiment [5] is -3.9e-05 (inactive). The slope in experiment [6] is 0.00587 (inactive).

With `O=C(CCCn1c(=O)c2sccc2n(Cc2cc(=O)n3ccccc3n2)c1=O)NCc1ccco1`, the cell count in experiment [1] was 729. The inhibition in experiment [1] was -2.9% (inactive); in experiment [3] it was -67.8% (inactive); in experiment [7], -12.7% (inactive); in experiment [8] it was -8.56% (inactive). The inhibition of aggregation in experiment [2] was -3.9% (inactive). In addition, the nuclei count in experiment [2] was determined as 106%; in experiment [3], 116%. Further, the fluorescence slope in experiment [4] was -0.575 (inactive). Further, the NADPH fluorescence slope in experiment [5] was 3.3e-07 (inactive). Besides, the slope in experiment [6] was 0.0069 (inactive).

`CCOc1ccccc1C(=O)Nc1cc(=O)n(C)c(=O)n1C`: the cell count in experiment [1] came to 651. Moreover, the inhibition in experiment [1] was -0.8% (inactive); in experiment [3] it was 31% (inactive); in experiment [7], 14.8% (inactive); in experiment [8], 39.7% (inactive). Besides, the inhibition of aggregation in experiment [2] is 6.8% (inactive). Also, the nuclei count in experiment [2] was determined as 95.8%; in experiment [3], 98.4%. Further, the fluorescence slope in experiment [4] is -0.416 (inactive). Further, the NADPH fluorescence slope in experiment [5] is -4.9e-05 (inactive). Moreover, the slope in experiment [6] is 0.00585 (inactive).

On to `COc1ccc(C(=O)Oc2c(CN3CCOCC3)cc(Cl)c3cccnc23)cc1OC`, for which the cell count in experiment [1] stood at 601. Also, the inhibition was -2.4% (inactive) in experiment [1], -53.1% (inactive) in experiment [3], -3.08% (inactive) in experiment [7] and 30.9% (inactive) in experiment [8]. Moreover, in experiment [2], the inhibition of aggregation was -3.9% (inactive). Besides, the nuclei count in experiment [2] was determined as 100%; in experiment [3] it was 111%. For the same molecule, in experiment [4], the fluorescence slope was -0.533 (inactive). The NADPH fluorescence slope in experiment [5] was -2.5e-05 (inactive). For the same molecule, the slope in experiment [6] is 0.00812 (inactive).

As for `O=C(CCc1ccccc1)Nc1ccncc1`, the cell count in experiment [1] turned out to be 412. In addition, the inhibition in experiment [1] was 1% (inactive); in experiment [3], -273% (inactive); in experiment [7], -2.19% (inactive); in experiment [8] it was 11.2% (inactive). In addition, the inhibition of aggregation in experiment [2] is 7.9% (inactive). For the same molecule, the nuclei count in experiment [2] was determined as 94.1%; in experiment [3], 118%. Also, in experiment [4], the fluorescence slope was -0.446 (inactive). In experiment [5], the NADPH fluorescence slope was -1.1e-05 (inactive). In addition, the slope in experiment [6] is 0.00342 (inactive).

Take `COc1ccc(C)cc1NC(=O)CCC(=O)Nc1ccc2nc(N3CCN(C)CC3)cc(C)c2c1`: the cell count in experiment [1] was 623. The inhibition is 1.5% (inactive) in experiment [1], -62.6% (inactive) in experiment [3], -21.1% (inactive) in experiment [7] and -51.1% (inactive) in experiment [8]. In addition, the inhibition of aggregation in experiment [2] is -9.5% (inactive). Moreover, the nuclei count in experiment [2] was found to be 104%; in experiment [3], 108%. For the same molecule, in experiment [4], the fluorescence slope is -0.428 (inactive). The NADPH fluorescence slope in experiment [5] was 6e-06 (inactive). Further, the slope in experiment [6] is 0.00326 (inactive).

As to `CCN(C(=O)c1c(OC)cccc1OC)c1nnc(-c2cccnc2)s1`, in experiment [1], the cell count was found to be 892. The inhibition in experiment [1] is 3.3% (inactive); in experiment [3], -49.6% (inactive); in experiment [7] it was 8.32% (inactive); in experiment [8], 18.6% (inactive). Moreover, the inhibition of aggregation in experiment [2] is -35.8% (inactive). The nuclei count in experiment [2] was 105%; in experiment [3] it was 137%. The fluorescence slope in experiment [4] was -0.336 (inactive). The NADPH fluorescence slope in experiment [5] was -3.4e-05 (inactive). The slope in experiment [6] is 0.00467 (inactive).

Turning to `O=C(CN1C(=O)c2ccccc2S1(=O)=O)NCc1ccccc1Cl`, the cell count in experiment [1] was determined as 698. Further, the inhibition was 4.2% (inactive) in experiment [1], -45.6% (inactive) in experiment [3], 9.36% (inactive) in experiment [7] and 22.5% (inactive) in experiment [8]. Also, the inhibition of aggregation in experiment [2] was 8.6% (inactive). Moreover, the nuclei count stood at 106% in experiment [2] and 108% in experiment [3]. Besides, in experiment [4], the fluorescence slope was -0.599 (inactive). Further, the NADPH fluorescence slope in experiment [5] was -1.3e-05 (inactive). Also, the slope in experiment [6] is 0.0066 (inactive).

`CCC(c1nnnn1C(C)(C)C)N1CCN(C2CCCC2)CC1` (centres undefined): the cell count in experiment [1] was 450. Moreover, the inhibition in experiment [1] was 1.3% (inactive); in experiment [3], -46.6% (inactive); in experiment [7], 16.1% (inactive); in experiment [8], 9.37% (inactive). The inhibition of aggregation in experiment [2] is -7.5% (inactive). In addition, the nuclei count in experiment [2] was 124%; in experiment [3] it was 128%. For the same molecule, the fluorescence slope in experiment [4] is -0.634 (inactive). In addition, the NADPH fluorescence slope in experiment [5] is -1.4e-05 (inactive). Besides, the slope in experiment [6] is 0.00353 (inactive).

Regarding `CCCN1CCC(NC(=O)Nc2ccc(OC)c(OC)c2)CC1`, the cell count in experiment [1] stood at 308. The inhibition in experiment [1] was -0.5% (inactive); in experiment [3], -43.3% (inactive); in experiment [7], 9.89% (inactive); in experiment [8] it was 33.2% (inactive). The inhibition of aggregation in experiment [2] is 12.6% (inactive). For the same molecule, the nuclei count in experiment [2] was 87.5%; in experiment [3], 107%. Further, the fluorescence slope in experiment [4] was -0.383 (inactive). Besides, the NADPH fluorescence slope in experiment [5] is 1.9e-05 (inactive). Moreover, the slope in experiment [6] was 0.00372 (inactive).

In the case of `CC(=O)c1c(C)[nH]c(C(=O)Nc2c(C)n(C)n(-c3ccccc3)c2=O)c1C`, the cell count in experiment [1] worked out at 418. The inhibition is 2% (inactive) in experiment [1], -137% (inactive) in experiment [3], 17.1% (inactive) in experiment [7] and 21.5% (inactive) in experiment [8]. The inhibition of aggregation in experiment [2] was -7.3% (inactive). Also, the values for the nuclei count in experiment [2] and in experiment [3] were 112% and 111%, respectively. For the same molecule, the fluorescence slope in experiment [4] was -0.493 (inactive). In addition, the NADPH fluorescence slope in experiment [5] was -2.7e-05 (inactive). Besides, the slope in experiment [6] was 0.00389 (inactive).

By inhibition is commonly meant the drop in the measured response relative to a control, in per cent.
